SMILES strings stand for the structures. Out of some 330,000 compounds screened, about 650 (0.2%) were called active. Shown is part of a subset that was picked to be rich in actives. A number with no mark means an inactive call. Cut-off read from the data, not from the text of the source: active = inhibition above about 50%; inactive = the rest.

Results on 47 compounds are retold here after PubChem BioAssay AID2557 (NMMLSC, 2010).

The target in the assay is Integrin alpha-4 (Homo sapiens) (UniProt P13612). Put plainly: inhibition in human VLA-4 binding assay, primary screen, VLA-4 allosteric modulator project, MLPCN library, flow cytometry, VLA-4 expressing cells (AID 2557). The note with it: ligand binding flow cytometry, hits give high values, about 7 µM as worked out from the volumes in the protocol. Background: In flow cytometry, cells or beads pass a laser one at a time.
Sequence of Integrin alpha-4 (Homo sapiens) (P13612 whole entry, looked up): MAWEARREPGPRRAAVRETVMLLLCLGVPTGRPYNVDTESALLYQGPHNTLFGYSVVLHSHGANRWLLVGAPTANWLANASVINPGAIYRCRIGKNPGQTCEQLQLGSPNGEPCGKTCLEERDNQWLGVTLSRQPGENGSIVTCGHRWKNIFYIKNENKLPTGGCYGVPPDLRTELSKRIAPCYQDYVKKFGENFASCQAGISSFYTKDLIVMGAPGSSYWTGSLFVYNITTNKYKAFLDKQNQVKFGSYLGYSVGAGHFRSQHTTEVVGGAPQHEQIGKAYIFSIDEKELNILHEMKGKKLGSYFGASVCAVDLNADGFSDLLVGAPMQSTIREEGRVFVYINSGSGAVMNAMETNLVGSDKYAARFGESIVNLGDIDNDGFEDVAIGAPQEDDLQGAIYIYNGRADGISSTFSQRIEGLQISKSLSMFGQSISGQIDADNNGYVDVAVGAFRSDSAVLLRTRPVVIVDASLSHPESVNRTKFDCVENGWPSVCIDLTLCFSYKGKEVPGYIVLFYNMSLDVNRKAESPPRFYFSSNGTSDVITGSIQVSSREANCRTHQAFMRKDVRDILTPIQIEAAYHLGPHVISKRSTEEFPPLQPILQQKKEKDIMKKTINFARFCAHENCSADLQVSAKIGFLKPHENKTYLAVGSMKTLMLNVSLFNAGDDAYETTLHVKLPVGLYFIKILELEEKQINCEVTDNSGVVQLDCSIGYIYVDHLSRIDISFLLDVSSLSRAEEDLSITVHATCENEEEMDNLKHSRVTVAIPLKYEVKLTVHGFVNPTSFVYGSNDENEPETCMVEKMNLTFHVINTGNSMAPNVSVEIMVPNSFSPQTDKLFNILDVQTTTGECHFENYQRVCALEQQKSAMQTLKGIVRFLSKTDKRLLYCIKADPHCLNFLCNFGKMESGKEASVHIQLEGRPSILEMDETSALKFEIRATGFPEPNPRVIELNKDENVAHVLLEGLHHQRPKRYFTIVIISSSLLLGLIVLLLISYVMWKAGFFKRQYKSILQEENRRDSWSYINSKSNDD
In general, inhibition refers to the relative decrease from the control value, in per cent. For `O=C(Nc1ncccc1O)c1ccc(C(=O)c2ccccc2)cc1`, the inhibition is 16.6%.
For `Cc1nn(Cc2ccc(Cl)c(Cl)c2)c(C)c1NC(=O)c1cc(C2CC2)on1` the value was 55% (active); for `Cc1cc(C(=O)Nc2c(C)nn(Cc3ccccc3)c2C)on1`, 34.7%; for `Cn1cnc2c1c(=O)n(Cc1ccccc1C#N)c(=O)n2C`, 0.49%.
For `OCC1(CCOc2ccccc2)CCN(Cc2cn[nH]c2-c2ccccc2)CC1` the value was 0.87%.
For `Cc1noc(COc2ccccc2OCc2onc(C)c2Cl)c1Cl` the value was -0.81%.
As to `CCN(CC(=O)Nc1c(F)cccc1F)C(=O)c1ccc(-c2ccccc2)cc1`, the inhibition was -6.8%.
Next, `Cc1ccc(CN2CCN(Cc3ccc4ncccc4c3)CC2CCO)cc1` (configuration not stated): 7.01%; `CC1=C(C/C=C(\C)CCCC(C)CCCC(C)CCCC(C)C)C(=O)c2ccccc2C1=O` (configuration not stated): -3.08%; `O=C(Nc1ccc(Br)cc1)C1CCC(=O)N1Cc1ccccc1Cl` (configuration not stated): 28.5%.
Next, `COCCOC(=O)C1=C(C)Nc2nc(C)nn2C1c1ccccc1` (configuration not stated): 76% (active); `COc1ccc(NC(=O)NC2CC3CCCC(C2)N3Cc2ccccc2)cc1` (configuration not stated): 6.26%.
For `Cc1cc(C)nc(Nc2n[nH]c(-c3ccccc3N)n2)n1` the value was 2.65%.
`O=C(NN1C(=O)C2C3C=CC(C4CC34)C2C1=O)c1ccc(Cl)cc1` (configuration not stated): the inhibition is 0.6%.
For `Cc1c(C(=O)c2cccc([N+](=O)[O-])c2)c2ccccn2c1CCC#N` the value was -34.5%; for `COc1ccc(N=C2SC(C(=O)Nc3ccc(F)cc3)CC(=O)N2C)cc1` (configuration not stated), 5.98%.
Next, `N#CCC(=O)NC1CCC(CC2CCC(NC(=O)CC#N)CC2)CC1` (configuration not stated): -12%; `Cc1cc(C(=O)OCC(=O)NCc2ccco2)c(C)n1-c1ccccc1`: 64.6% (active).
As to `CCn1c(/C=N/NC(=O)c2ccc(OC)cc2)nc2ccccc21`, the inhibition is -11%.
Next, `Nc1nnnn1/N=C/c1cccc(Br)c1`: 0.88%.
Next, `CC1(C)S[C@@H]2[C@H](N=CN3CCCCCC3)C(=O)N2[C@H]1C(=O)O`: 4.34%; `OCC[C@H]1C[C@H](O)[C@@H](O)[C@]2(CCc3ccccc3O2)O1`: -21%.
Next, `CCn1c(C)nc2cc(C(=O)NNS(=O)(=O)c3ccc(C)cc3C)ccc21`: 1.05%; `CCOC(=O)c1ccc(N2C(=O)CC(N3CC(C)OC(C)C3)C2=O)cc1` (configuration not stated): 108% (active); `O=C(CCNC(=O)c1ccccc1Cl)NN=Cc1ccco1`: 4.92%.
`CC(C)C[C@@H](CO)N1CCN(Cc2ccc(O)cc2)CCC1=O`: the inhibition is 25.2%.
Next, `CC1(C)S[C@@H]2[C@H](NC(=O)COc3ccccc3)C(=O)N2C1C(=O)OCc1ccccc1` (some centres not stated): -9.56%.
Turning to `O=C(CSc1nnc(-c2ccco2)n1-c1ccccc1)NCCc1ccccc1`, the inhibition is 4.12%.
As for `COc1ccc(-n2ncc3c2CC(C)(C)CC3NC(=O)CCc2c(C)nn(C)c2C)cc1` (configuration not stated), the inhibition was 4.43%.
For the compound `O=C(Cn1cc2c(n1)CCCCC2)NCCN1CCOCC1`, the inhibition was -8.14%.
For `Cc1ccc(NC(=O)OCc2cncs2)cc1` the value was 52.5% (active); for `CCN(CC)S(=O)(=O)c1ccc(OC)c(NC(=O)CCc2c(C)noc2C)c1`, 9.08%.
For `CCOC(=O)c1sc(C)c2c1NC(C)(c1cccc3ccccc13)NC2=O` (configuration not stated) the value was -0.92%.
For `O=C(Nn1c(-c2ccccc2)nc2ccccc2c1=O)c1ccc([N+](=O)[O-])cc1` the value was 52% (active); for `COCCOC(=O)C1=C(C)NC(=O)NC1c1ccc(Cl)cc1` (configuration not stated), 0.04%; for `COc1ccccc1NC(=O)/C=C/C(N)=O`, 17.5%.
Take `COC(=O)N/N=C/c1cn(CCCOc2ccc(C)cc2)c2ccccc12`: the inhibition was 1.98%.
As for `Cc1ccc(CNC(=O)CCCNC(=O)c2ccc(Cl)cc2)n1C`, the inhibition is -1.01%.
As to `CN1CCN(C(=O)Cn2c(C(F)(F)F)nc3ccccc32)CC1`, the inhibition is 5.72%.
Consider `CCC/C(O)=C1\C(=O)CC(C)(C)CC1=Nc1ccccc1OC`, for which the inhibition is 15.2%.
For `Cc1c(CN2CCC(CO)(CCOc3ccccc3)CC2)[nH]c2ccc(Cl)cc12` the value was 54.3% (active); for `CC1(C(=O)NCCc2c[nH]c3ccccc23)C=CC2(CCCCC2)N1C(=O)c1ccccc1` (configuration not stated), 52.7% (active).
For `O=C(COC(=O)c1ccccc1O)NCc1ccco1` the value was -3.83%; for `COc1cccc(NC(=O)Nc2nnc(N3CCCCC3C)s2)c1` (configuration not stated), -3.47%; for `Cc1cccc(C)c1N1CCN(S(=O)(=O)N2CCCCC2)CC1`, -7.93%.
For `COc1cccc(-c2cccc(NC(=O)C3CCN(C4CCC4)CC3)c2)c1`, the inhibition was 58.8% (active).
For `O=C(CCS(=O)(=O)c1ccc(Br)cc1)NCCc1ccc(Cl)cc1` the value was -4%.
